For some assays here: Measured potencies and affinities stand elsewhere.
Legend:
Design in all cases: scale not given: direction of the effect not stated beside the values
[1] = target: Protein translocase subunit SecA (Escherichia coli (strain K12)) (UniProt P10408); assay: Assay to Identify E. coli SecA ATPase Inhibitors; type: functional; conditions: 30 µM
[2] = target: T1, Ubiquitin-activating enzyme e1, putative (Leishmania donovani (strain BPK282A1)) (UniProt E9BSI1); assay: Leishmania donovani Ubiquitin Activating Enzyme (LdE1); type: functional; conditions: 30 µM
T1 sequence (whole entry): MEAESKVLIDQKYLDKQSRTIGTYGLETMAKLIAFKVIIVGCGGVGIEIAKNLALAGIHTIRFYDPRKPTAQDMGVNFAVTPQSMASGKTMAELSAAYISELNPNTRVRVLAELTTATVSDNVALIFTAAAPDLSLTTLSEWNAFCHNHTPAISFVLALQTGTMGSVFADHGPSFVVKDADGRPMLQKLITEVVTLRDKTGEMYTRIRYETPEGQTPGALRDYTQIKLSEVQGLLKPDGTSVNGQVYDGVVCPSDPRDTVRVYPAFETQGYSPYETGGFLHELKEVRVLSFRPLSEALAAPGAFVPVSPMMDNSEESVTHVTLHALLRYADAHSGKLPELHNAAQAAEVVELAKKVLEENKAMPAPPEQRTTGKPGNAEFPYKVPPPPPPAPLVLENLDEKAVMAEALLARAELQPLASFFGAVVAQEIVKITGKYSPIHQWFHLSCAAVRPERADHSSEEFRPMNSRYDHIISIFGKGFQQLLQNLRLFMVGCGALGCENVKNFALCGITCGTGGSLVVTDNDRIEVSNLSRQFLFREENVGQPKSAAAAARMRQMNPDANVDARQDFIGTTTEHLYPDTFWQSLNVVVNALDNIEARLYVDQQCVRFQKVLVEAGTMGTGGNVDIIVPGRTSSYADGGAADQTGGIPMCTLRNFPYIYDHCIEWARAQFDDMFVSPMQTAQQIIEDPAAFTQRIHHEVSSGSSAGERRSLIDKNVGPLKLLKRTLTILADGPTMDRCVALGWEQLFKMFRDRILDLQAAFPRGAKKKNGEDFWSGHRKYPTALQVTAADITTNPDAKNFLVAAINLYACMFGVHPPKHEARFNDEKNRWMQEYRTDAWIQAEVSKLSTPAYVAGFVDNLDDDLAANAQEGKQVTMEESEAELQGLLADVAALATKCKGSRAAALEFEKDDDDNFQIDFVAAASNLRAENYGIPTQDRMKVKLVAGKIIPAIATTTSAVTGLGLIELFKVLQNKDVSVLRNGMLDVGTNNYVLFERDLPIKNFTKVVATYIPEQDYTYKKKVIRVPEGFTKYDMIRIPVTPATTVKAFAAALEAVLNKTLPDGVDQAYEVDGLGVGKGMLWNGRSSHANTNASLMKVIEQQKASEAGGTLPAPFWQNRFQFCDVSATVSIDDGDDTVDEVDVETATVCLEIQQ

[3] = target: AMP-activated protein kinase, AMPK (Homo sapiens) (UniProt P54646+O43741+P54619+Q9UGJ0+Q9Y478+Q13131+Q9UGI9); assay: AMP-dependent Kinase enzyme assay. An in vitro enzyme assay that detects ADP turnover that is directly proportional to AMPK activity. This uses naive AMPK that is activated during the assay with MK-8722; type: functional; conditions: 30 µM
[4] = target: Sialic acid-binding Ig-like lectin 9 (Homo sapiens) (UniProt Q9Y336); assay: Hs-Siglec9 ALPHAscreen SOP 20170721; conditions: 10 µM
Trypanosoma cruzi = assay: Trypanosoma cruzi phosphomannomutase and mannose-1-phosphate guanylyltransferase assay; type: functional; conditions: 10 µM
[5] = target: T2, Arginase-2, mitochondrial (Homo sapiens) (UniProt P78540); assay: in vitro enzyme assay to detect the production of urea directly proportional to the activity of Arginase II; type: functional; conditions: 33.3 µM; also: in the data most compounds retested in dose-response had high values
T2 sequence (whole entry): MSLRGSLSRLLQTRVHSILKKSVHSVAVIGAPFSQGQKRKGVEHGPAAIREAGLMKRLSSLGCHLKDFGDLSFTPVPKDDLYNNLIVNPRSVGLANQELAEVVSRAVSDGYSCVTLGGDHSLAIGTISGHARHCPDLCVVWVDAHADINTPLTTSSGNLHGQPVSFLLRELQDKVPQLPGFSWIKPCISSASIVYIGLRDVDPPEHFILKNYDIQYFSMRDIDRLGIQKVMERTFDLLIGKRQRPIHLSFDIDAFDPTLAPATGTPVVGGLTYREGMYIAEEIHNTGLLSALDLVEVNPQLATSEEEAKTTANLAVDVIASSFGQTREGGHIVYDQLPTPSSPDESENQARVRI

[6] = target: T3, Proteasome subunit beta (Trypanosoma cruzi) (UniProt O96673); assay: Trypanosoma cruzi proteasome chymotrypsin-like activity (TcProtChymo) assay.; also: in the data most compounds retested in dose-response had high values; type: functional; conditions: 9.37 µM
T3 sequence (whole entry): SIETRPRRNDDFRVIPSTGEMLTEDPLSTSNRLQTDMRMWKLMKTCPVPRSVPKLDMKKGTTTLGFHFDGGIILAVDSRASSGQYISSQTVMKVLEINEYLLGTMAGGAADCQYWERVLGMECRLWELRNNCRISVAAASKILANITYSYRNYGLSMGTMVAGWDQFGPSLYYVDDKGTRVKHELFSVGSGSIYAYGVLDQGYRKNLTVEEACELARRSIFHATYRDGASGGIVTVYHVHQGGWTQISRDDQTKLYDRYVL

Homo sapiens = species: Homo sapiens; assay: To identify inhibition of the IFN signalling (Jak-Stat) pathway via expression of an eGFP reporter gene under the control of an IFN-stimulated response element (ISRE) containing MxA promoter.; type: functional; conditions: 30 µM
[7] = target: T4, Tyrosyl-tRNA synthetase, putative (Trypanosoma cruzi (strain CL Brener)) (UniProt Q4DSP6); assay: Trypanosoma cruzi tyrosyl tRNA synthetase (TcYRS) _High Tyrosine SOP; type: functional; conditions: 30 µM; also: in the data most compounds retested in dose-response had high values
T4 sequence (whole entry): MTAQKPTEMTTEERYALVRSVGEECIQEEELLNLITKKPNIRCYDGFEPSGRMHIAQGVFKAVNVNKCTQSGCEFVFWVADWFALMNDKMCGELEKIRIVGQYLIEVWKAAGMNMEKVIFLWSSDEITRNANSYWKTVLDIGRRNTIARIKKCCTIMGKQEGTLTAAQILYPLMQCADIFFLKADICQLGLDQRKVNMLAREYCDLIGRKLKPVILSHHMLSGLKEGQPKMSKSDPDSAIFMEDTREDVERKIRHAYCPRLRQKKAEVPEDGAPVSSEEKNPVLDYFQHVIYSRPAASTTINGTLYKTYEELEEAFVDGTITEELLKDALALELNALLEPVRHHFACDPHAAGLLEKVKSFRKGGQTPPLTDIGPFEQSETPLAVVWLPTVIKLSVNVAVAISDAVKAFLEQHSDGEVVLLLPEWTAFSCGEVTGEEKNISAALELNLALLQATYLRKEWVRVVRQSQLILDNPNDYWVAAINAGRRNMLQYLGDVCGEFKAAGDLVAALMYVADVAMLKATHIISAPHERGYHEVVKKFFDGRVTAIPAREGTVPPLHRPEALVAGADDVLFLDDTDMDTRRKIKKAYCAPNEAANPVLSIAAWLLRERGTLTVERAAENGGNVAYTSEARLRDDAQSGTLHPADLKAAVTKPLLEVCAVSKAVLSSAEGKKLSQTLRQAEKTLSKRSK

[8] = target: T4, Tyrosyl-tRNA synthetase, putative (Trypanosoma cruzi (strain CL Brener)); assay: Trypanosoma cruzi tyrosyl tRNA synthetase (TcYRS) SOP; type: functional; conditions: 30 µM
[9] = target: Chromo domain-containing protein 1 (Saccharomyces cerevisiae (strain ATCC 204508 / S288c) (Baker's yeast)) (UniProt P32657); assay: ScCHD-1 Enzyme Inhibition Assay; type: functional; conditions: 30 µM; also: in the data most compounds retested in dose-response had high values
Sequence of Chromo domain-containing protein 1 (Saccharomyces cerevisiae (strain ATCC 204508 / S288c) (Baker's yeast)) (P32657 whole entry, the tested form may be a part): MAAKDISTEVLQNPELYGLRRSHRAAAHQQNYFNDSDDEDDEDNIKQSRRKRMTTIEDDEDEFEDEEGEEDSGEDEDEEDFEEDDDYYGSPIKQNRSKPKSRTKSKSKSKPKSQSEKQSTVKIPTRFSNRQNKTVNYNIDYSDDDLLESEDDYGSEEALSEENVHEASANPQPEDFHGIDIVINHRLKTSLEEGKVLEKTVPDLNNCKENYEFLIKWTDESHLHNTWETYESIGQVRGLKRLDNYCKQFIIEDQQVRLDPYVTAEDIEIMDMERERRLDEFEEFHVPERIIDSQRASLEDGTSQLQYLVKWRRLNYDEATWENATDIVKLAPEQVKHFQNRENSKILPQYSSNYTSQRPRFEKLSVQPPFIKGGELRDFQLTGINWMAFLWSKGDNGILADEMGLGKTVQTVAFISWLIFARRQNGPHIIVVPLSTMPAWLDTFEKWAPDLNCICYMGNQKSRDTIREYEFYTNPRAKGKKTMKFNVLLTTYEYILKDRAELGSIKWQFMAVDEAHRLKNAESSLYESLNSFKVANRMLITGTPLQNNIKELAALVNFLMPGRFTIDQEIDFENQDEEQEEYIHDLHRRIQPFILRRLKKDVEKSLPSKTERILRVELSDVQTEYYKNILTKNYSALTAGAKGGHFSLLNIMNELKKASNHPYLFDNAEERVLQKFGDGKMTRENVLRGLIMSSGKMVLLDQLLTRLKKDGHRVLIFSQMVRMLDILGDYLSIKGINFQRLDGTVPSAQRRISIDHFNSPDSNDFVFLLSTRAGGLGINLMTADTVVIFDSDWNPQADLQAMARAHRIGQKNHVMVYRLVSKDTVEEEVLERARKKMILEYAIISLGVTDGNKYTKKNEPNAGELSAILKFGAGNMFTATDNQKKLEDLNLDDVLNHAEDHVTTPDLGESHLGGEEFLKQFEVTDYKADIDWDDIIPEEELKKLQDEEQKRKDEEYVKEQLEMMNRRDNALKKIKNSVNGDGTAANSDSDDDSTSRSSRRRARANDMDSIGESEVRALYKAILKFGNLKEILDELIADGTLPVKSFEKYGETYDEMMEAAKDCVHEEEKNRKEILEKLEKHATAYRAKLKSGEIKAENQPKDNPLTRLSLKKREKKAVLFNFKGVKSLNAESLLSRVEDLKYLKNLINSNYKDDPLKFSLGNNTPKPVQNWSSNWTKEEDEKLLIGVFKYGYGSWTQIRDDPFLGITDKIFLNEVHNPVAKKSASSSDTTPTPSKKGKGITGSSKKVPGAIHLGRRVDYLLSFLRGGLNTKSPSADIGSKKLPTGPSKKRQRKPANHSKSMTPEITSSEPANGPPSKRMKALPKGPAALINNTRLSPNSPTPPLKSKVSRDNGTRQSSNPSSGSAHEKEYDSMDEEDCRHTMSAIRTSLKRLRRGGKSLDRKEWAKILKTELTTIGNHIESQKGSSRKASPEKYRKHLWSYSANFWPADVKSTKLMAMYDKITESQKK

Sequence of Protein translocase subunit SecA (Escherichia coli (strain K12)) (P10408 whole entry): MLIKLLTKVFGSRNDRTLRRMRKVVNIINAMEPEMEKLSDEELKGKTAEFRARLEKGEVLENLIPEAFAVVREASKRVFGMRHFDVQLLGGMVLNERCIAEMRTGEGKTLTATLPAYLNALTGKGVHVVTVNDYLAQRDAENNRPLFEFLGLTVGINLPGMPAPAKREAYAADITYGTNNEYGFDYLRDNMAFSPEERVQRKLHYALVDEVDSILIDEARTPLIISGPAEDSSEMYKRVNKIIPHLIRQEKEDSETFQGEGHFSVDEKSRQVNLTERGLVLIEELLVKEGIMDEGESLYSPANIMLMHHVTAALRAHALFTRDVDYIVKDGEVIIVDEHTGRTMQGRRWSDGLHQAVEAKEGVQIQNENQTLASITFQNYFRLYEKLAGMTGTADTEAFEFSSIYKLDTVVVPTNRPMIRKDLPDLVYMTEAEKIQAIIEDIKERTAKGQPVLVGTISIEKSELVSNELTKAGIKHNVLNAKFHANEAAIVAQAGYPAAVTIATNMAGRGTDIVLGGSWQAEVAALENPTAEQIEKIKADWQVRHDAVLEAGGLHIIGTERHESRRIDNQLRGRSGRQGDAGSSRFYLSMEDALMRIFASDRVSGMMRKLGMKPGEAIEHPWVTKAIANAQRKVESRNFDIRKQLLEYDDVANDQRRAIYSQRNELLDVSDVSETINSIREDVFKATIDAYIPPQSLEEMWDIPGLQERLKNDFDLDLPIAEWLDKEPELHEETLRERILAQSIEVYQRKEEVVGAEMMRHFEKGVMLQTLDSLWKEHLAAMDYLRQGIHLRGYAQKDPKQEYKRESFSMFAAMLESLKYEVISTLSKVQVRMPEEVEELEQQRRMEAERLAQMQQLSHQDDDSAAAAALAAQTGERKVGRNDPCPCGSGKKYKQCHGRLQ
Sequence of Sialic acid-binding Ig-like lectin 9 (Homo sapiens) (Q9Y336 whole entry): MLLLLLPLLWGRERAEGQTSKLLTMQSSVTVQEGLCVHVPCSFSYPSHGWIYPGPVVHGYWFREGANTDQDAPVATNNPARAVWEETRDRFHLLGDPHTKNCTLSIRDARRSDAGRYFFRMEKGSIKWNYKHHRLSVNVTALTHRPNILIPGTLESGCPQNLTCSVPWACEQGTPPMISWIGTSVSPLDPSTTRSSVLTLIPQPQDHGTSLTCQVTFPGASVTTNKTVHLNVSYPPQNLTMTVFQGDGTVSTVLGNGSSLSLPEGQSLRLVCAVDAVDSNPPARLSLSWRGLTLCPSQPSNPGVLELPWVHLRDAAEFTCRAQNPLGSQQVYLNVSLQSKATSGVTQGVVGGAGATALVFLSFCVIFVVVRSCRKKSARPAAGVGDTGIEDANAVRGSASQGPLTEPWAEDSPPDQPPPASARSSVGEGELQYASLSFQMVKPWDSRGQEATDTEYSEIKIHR

Row | SMILES | Percent Effect [1] | Percent Effect [2] | Percent Effect [3] | Percent Effect [4] | Percent Effect (Trypanosoma cruzi) | Percent Effect [5] | Percent Effect [6] | Percent Effect (Homo sapiens) | Percent Effect [7] | Percent Effect [8] | Percent Effect [9]
1 | CN(Cc1cnn(C)c1)C(=O)Cn1c(CS(C)(=O)=O)nc2ccccc21 | -1.5% | 10.5% | 3.77% | -0.257% | -3.6% | -8.28% | 11.2% | 9.18% | 5.32% | 10.4% | -3.69%
2 | CCSc1cc(C(=O)NCc2ccccc2O)ccn1 | -5.37% | 0% | 5.33% | -0.329% | 7.05% | -0.909% | 12.2% | 44.3% | 3.23% | 5% | -5.04%
3 | Cc1nc(NC(=O)CN2CCc3c(nc(C(C)C)n3C)C2)sc1C | -3.02% | 5.41% | -2.02% | 11% | 8.69% | -1.43% | 19.8% | 15% | 6.88% | 19.5% | -1.68%
4 | CNS(=O)(=O)c1ccc(C(=O)N2CCCC2Cc2ccccc2)o1 (configuration not stated) | -3.24% | -42.1% | 1.36% | -2.48% | 2.52% | 1.8% | 12.6% | 16.6% | 4.43% | 16.1% | -9.41%
5 | COc1ccc(CNC(=O)NC2CCC(O)CC2)c(C(F)(F)F)c1 (configuration not stated) | -1.24% | -9.72% | -2.59% | -9.45% | -4.57% | 1.32% | 14% | -1.15% | 3.16% | 2.56% | -2.64%
6 | O=C(Nc1cccnc1)[C@H]1C[C@@H]2CN(C(=O)NC3CCCC3)C[C@H]1O2 | -0.299% | 13.5% | 5.36% | -10.3% | -6.94% | 6.69% | 24.5% | -1.23% | 0% | 15.4% | -0.793%
7 | CCn1cnnc1CNC(=O)N1CCN(c2nc(C)c(C)s2)CC1 | -8.34% | 10.4% | -7.32% | 12.2% | 4.68% | -4.27% | 0.676% | -2.89% | 5.83% | 19.5% | -9.23%
8 | Cn1cnc2c1C(COCC1CC1)CN(C(=O)Cc1ccsc1)C2 (configuration not stated) | -4.47% | 10.4% | -8.29% | 8.48% | 6.02% | -8.39% | 7.14% | 9.25% | 2.12% | 6.41% | 84.8%
9 | Cc1cccc(Nc2nccnc2C2CCCN2CC(=O)N(C)C)n1 (configuration not stated) | -5.74% | 8% | -0.423% | 3.06% | 5.32% | -3.5% | -3.08% | 1.25% | 4.25% | 6.41% | 3.88%
10 | O=S(=O)(C1CC1)N1CCO[C@H]2[C@H](OCC3CCCC3)CC[C@@H]21 | -4.67% | 0% | 1.22% | -1.17% | 4.83% | -45.7% | 2.05% | -5.99% | 0% | 5% | -4.13%
11 | CC1CN(C)c2ccccc2CN1C(=O)CSc1ccncc1 (configuration not stated) | -1.53% | 11% | 2.54% | 1.63% | 0.783% | 2.73% | 2.48% | 17.3% | 6.45% | 7.5% | -6.19%
12 | COC(=O)C1CCN(C(=O)CN2CCN(c3cccc(C)c3)CC2)CC1 | -1.93% | 2.74% | 1.05% | 3.16% | -7.54% | -1.6% | 8.65% | 0.408% | 5.21% | 16.1% | -1.41%
13 | CN1N=C(C(=O)N(Cc2ccco2)C2CC2)CCC1=O | -3.94% | 0% | 7.53% | 0.679% | 1.46% | -1.18% | 9.49% | 4.75% | 4.25% | 5.2% | 8.43%
14 | Cc1ccc(C(=O)NS(=O)(=O)c2cccc3cnccc23)c(=O)[nH]1 | -5.08% | 13.5% | -0.0909% | 7.48% | 0.65% | 1.66% | 6.64% | 13% | 6.93% | 15.8% | 2.35%
15 | COc1ccccc1OCc1cc(C(=O)N2C[C@H](O)[C@@H](N(C)C)C2)n[nH]1 | -3.86% | 6.94% | 0.606% | -3.31% | -1.46% | 0.442% | 11.9% | 9.72% | 2.1% | 2.56% | -2.07%
16 | O=C(NCCN1CCc2ccccc2C1)c1scnc1Cl | -2.6% | 13.2% | -2.29% | -8.63% | 6.26% | -3.24% | 18% | 6.79% | -6.4% | 23.5% | -6.08%
17 | Cc1ccc(CNCCOc2ccc(S(C)(=O)=O)cc2)cc1 | -7.67% | -5.48% | 4.35% | -1.11% | -2.18% | -0.798% | -3.68% | 9.56% | 4.17% | -1.24% | 3.43%
18 | CCN(CC)c1ccc(NS(=O)(=O)c2cncc(F)c2)cn1 | 1.55% | 13.7% | 2.14% | 7.06% | 3.57% | -5.99% | 4.71% | -23.6% | 6.25% | 11.1% | -6.32%
19 | Cc1cc(C(=O)N2CCCCC2C)ccc1NCCCO (configuration not stated) | -2.03% | -2.6% | 3.91% | 5.61% | -3% | 0.712% | 4.73% | -4.27% | 3.88% | 7.32% | -0.238%
20 | Cc1nnc(N2CCCC3(CN(Cc4ccc(C)s4)CCO3)C2)o1 (configuration not stated) | 0.137% | 5.48% | -2.15% | 8.14% | 3.97% | -5.19% | 13.1% | -2.59% | 2.08% | 6.17% | -3.69%
21 | CN(Cc1ccccn1)C1COC2(CCN(Cc3cccnc3)CC2)C1 (configuration not stated) | -2.78% | 16% | -2.32% | -9.58% | 4.72% | 49.2% | 12.1% | 17.1% | 5.32% | 16.7% | -7.71%
22 | O=C1CC[C@@H]2[C@@H](CCN2C(=O)c2ccsc2)N1CC1CC1 | -4.27% | -2.7% | 6.58% | -0.934% | 4.2% | 2.23% | 21.4% | -14.4% | 4.32% | 7.69% | 2.18%
